Among the test systems are NCI-H23 lung; NCI-H226 lung; NCI-H322M lung; HOP-62 NSCLC; NCI-H460 lung; HOP-92 NSCLC; NCI-H522 lung; A549/ATCC NSCLC; 786-0 renal; COLO 205 colon; DU-145 prostate; K-562 leukemia; MALME-3M melanoma; MDA-MB-231 breast; RXF 393 renal; SF-268 CNS; SF-295 CNS; SF-539 CNS; UACC-257 melanoma; M14 melanoma.
Common to all, as to experiment: NCI-60 one-dose screen, 48 h (100 = growth as untreated, 0 = no growth, -100 = all killed)
Common to all, as to settings: 10 µM unless noted

Compounds without any hit were thinned out: in the full panel of roughly 83,000, 20% have a hit.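 A percent growth of 40 corresponds to 60% growth inhibition; 0 means no net growth; -100 means all cells died. Active threshold: below 10.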 A number with no mark means an inactive call. Active and inactive are the calls of the source.

Consider `NCCn1cc(-c2nc(-c3c[nH]c4ncccc34)cs2)c2cc(F)ccc21`, for which the growth in the assay on NCI-H23 lung was 76.7%; in the assay with NCI-H226 lung, 74.5%; with NCI-H322M lung, 76.9%; in the assay with HOP-62 NSCLC, 73.6%; in the assay on NCI-H460 lung it was 51.3%; with HOP-92 NSCLC it was 49.1%. For the same compound, the growth is 90.7% with NCI-H522 lung; 61.7% in the assay with A549/ATCC NSCLC; 87.5% in the assay with 786-0 renal; 49.2% with COLO 205 colon; 93.9% in the assay on DU-145 prostate; 22.6% with K-562 leukemia. In addition, the growth in the assay with MALME-3M melanoma is 78.6%; in the assay with MDA-MB-231 breast, 63.9%; in the assay with RXF 393 renal, 86.7%; in the assay with SF-268 CNS, 82.1%; with SF-295 CNS, 96.7%; with SF-539 CNS it was 82.7%. The results for the growth in the assay on UACC-257 melanoma and with M14 melanoma were 93.8% and 86.2%, respectively.
`Nc1nc2c3ccncc3cc(-c3cccc(Cl)c3)c2c2cnccc12`: the growth with NCI-H23 lung is 66.8%; in the assay with NCI-H226 lung, 33.1%; with NCI-H322M lung, 70.4%; in the assay with HOP-62 NSCLC it was 44.1%; in the assay on NCI-H460 lung, 12.9%; in the assay on HOP-92 NSCLC, 50.3%. The growth with NCI-H522 lung was 48.4%; in the assay on A549/ATCC NSCLC, 28.3%; in the assay on 786-0 renal it was 21.3%; in the assay on COLO 205 colon it was 20.9%; in the assay on DU-145 prostate it was 40.5%; in the assay on K-562 leukemia, 17.1%. In addition, the growth in the assay with MALME-3M melanoma is 57%; in the assay with MDA-MB-231 breast it was 52.8%; in the assay with RXF 393 renal, 10.4%; in the assay with SF-268 CNS, 49.5%; in the assay on SF-295 CNS, 31.4%; with SF-539 CNS, 30.1%. Besides, the growth in the assay on UACC-257 melanoma was 59%; with M14 melanoma it was 45.7%.
With `CC(C)c1cc(C(=O)O)c(O)c(C(C)C)c1.CC(C)c1cc(C(=O)O)c(O)c(C(C)C)c1.[Mn]`, the growth with NCI-H23 lung was 110%; with NCI-H226 lung, 103%; in the assay on NCI-H322M lung, 110%; with HOP-62 NSCLC, 112%; with NCI-H460 lung it was 102%; with HOP-92 NSCLC, -39.3% (active). Further, the growth is 79.5% with NCI-H522 lung; 99.9% with A549/ATCC NSCLC; 101% in the assay with 786-0 renal; 112% in the assay with COLO 205 colon; 108% with DU-145 prostate; 94.8% with K-562 leukemia. Also, the growth is 103% in the assay on MALME-3M melanoma; 103% with MDA-MB-231 breast; 129% with RXF 393 renal; 96.2% in the assay on SF-268 CNS; 107% in the assay on SF-295 CNS; 105% in the assay on SF-539 CNS. Besides, the growth in the assay on UACC-257 melanoma was 98.8%; with M14 melanoma it was 107%.
As to `Nc1c2c(nc3ccc(Cl)cc13)CC(c1ccc(O)cc1)CC2=O` (stereo not given), the growth with NCI-H23 lung is 61.2%; in the assay on NCI-H226 lung, 90.5%; with NCI-H322M lung, 56.2%; with HOP-62 NSCLC, 56.4%; in the assay with NCI-H460 lung, 23.2%; with HOP-92 NSCLC, 88.4%. For the same compound, the growth with NCI-H522 lung was 43.6%; in the assay on A549/ATCC NSCLC it was 59.5%; in the assay with 786-0 renal it was 57.5%; with COLO 205 colon, 123%; in the assay with DU-145 prostate, 72.9%; with K-562 leukemia, 18.5%. Further, the growth in the assay on MALME-3M melanoma was 52.6%; in the assay with MDA-MB-231 breast it was 68.5%; in the assay on RXF 393 renal, 74.2%; with SF-268 CNS, 65.3%; with SF-295 CNS, 36.2%; in the assay on SF-539 CNS, 50.8%. The growth was 78.2% with UACC-257 melanoma and 21.8% in the assay with M14 melanoma.
Turning to `N#CC1=C(N)Oc2c(sc3c(F)cccc23)C1c1ccc(Cl)cc1` (stereo not given), the growth with NCI-H23 lung is 43.7%; in the assay with NCI-H226 lung, 74.9%; in the assay on NCI-H322M lung, 55.1%; in the assay on HOP-62 NSCLC it was 28.8%; in the assay on NCI-H460 lung, 13.1%; in the assay with HOP-92 NSCLC it was 36.9%. The growth is 6.14% (active) in the assay on NCI-H522 lung; 38% with A549/ATCC NSCLC; 21.1% in the assay on 786-0 renal; 38.4% in the assay with COLO 205 colon; 41% in the assay on DU-145 prostate; 14.2% in the assay on K-562 leukemia. In addition, the growth with MALME-3M melanoma is 57.9%; in the assay with MDA-MB-231 breast, 43.5%; with RXF 393 renal, 9.87% (active); in the assay on SF-268 CNS, 45.3%; with SF-295 CNS, 20.2%; in the assay with SF-539 CNS, -0.306% (active). For the same compound, the growth was 66.4% in the assay on UACC-257 melanoma and -26.1% (active) in the assay on M14 melanoma.
Consider `CCCCC[C@H]1C/C=C2/C(=O)C=C[C@@H]2C/C=C\CCCC(=O)O[C@@H](CCCCC)C/C=C2/C(=O)C=C[C@@H]2C/C=C\CCCC(=O)O1`, for which the growth in the assay with NCI-H23 lung is -72.7% (active); in the assay on NCI-H226 lung, -61.2% (active); in the assay with NCI-H322M lung, -85.7% (active); with HOP-62 NSCLC, -74.4% (active); in the assay with NCI-H460 lung, -54.7% (active); in the assay with HOP-92 NSCLC it was -68.8% (active). The growth with NCI-H522 lung was -81.7% (active); with A549/ATCC NSCLC, -43.5% (active); in the assay on 786-0 renal, -86.8% (active); with COLO 205 colon, -81.7% (active); in the assay with DU-145 prostate, -93.1% (active); with K-562 leukemia, -45.3% (active). Moreover, the growth in the assay on MALME-3M melanoma is -78.4% (active); with MDA-MB-231 breast it was -50.1% (active); with RXF 393 renal it was -92.4% (active); in the assay with SF-268 CNS, -78.7% (active); in the assay with SF-295 CNS it was -45% (active); in the assay on SF-539 CNS, -89.5% (active). The growth was -61.7% (active) in the assay with UACC-257 melanoma and -82.8% (active) with M14 melanoma.
For the compound `CCCCN1CCCCn2c1nc1c2c(=O)n(C)c(=O)n1C`, the growth with NCI-H23 lung was 108%; in the assay on NCI-H226 lung it was 104%; in the assay on NCI-H322M lung it was 110%; in the assay on HOP-62 NSCLC it was 103%; in the assay with NCI-H460 lung it was 101%; with HOP-92 NSCLC, 95.7%. In addition, the growth with NCI-H522 lung was 90.1%; in the assay on A549/ATCC NSCLC it was 89%; in the assay on 786-0 renal, 100%; in the assay on COLO 205 colon, 114%; in the assay with DU-145 prostate, 105%; in the assay with K-562 leukemia, 91.2%. The growth is 116% in the assay on MALME-3M melanoma; 103% with MDA-MB-231 breast; 108% in the assay with RXF 393 renal; 105% in the assay with SF-268 CNS; 106% in the assay on SF-295 CNS; 116% with SF-539 CNS. The results for the growth with UACC-257 melanoma and with M14 melanoma were 97% and 106%, respectively.

For the origin of these results see PubChem BioAssay (NCI).
